Reference: ChEMBL document CHEMBL1157539, “Thousands of chemical starting points for antimalarial lead identification” (Nature, 2010)

What was measured:
Assay type in all cases: functional
[1] = test system: Plasmodium falciparum; test: GSK_TCMDC: Inhibition of Plasmodium falciparum 3D7 in whole red blood cells, using parasite LDH activity as an index of growth. Test compounds present at 2uM
[2] = test system: Plasmodium falciparum; test: GSK_TCMDC: Inhibition of Plasmodium falciparum Dd2 in whole red blood cells, using parasite LDH activity as an index of growth. Test compounds present at 2uM
[3] = test system: HepG2; test: GSK_TCMDC: Percent inhibition of human HepG2 cell line. Test compounds present at 10uM.

CN1CCN(CC(O)CNC(=O)Nc2ccc(Cl)cc2)CC1.O=C(O)C(F)(F)F (stereo not drawn)
Inhibition [1]: 99% | Inhibition [2]: 98% | Inhibition [3]: 1%

Cc1cccc2nc(-c3ccc(-c4ccc(CN5CCC(N)C5)cc4)s3)[nH]c12.O=C(O)C(F)(F)F (stereo not drawn)
Inhibition [1]: 100% | Inhibition [2]: 98% | Inhibition [3]: 21%

Cc1ccc(S(=O)(=O)NC(=N)NC(N)=O)cc1
Inhibition [1]: 94% | Inhibition [2]: 2% | Inhibition [3]: 26%

Br.COc1cc(CCCON2C(=N)N=C(N)NC2(C)C)cc(OC)c1OC
Inhibition [1]: 98% | Inhibition [2]: 94% | Inhibition [3]: 68%

CCCC(C)c1ccc(N2C(N)=NC(N)=NC2(C)C)cc1.Cl (stereo not drawn)
Inhibition [1]: 90% | Inhibition [2]: 7% | Inhibition [3]: 51%

CC(=O)N1c2ccccc2C(C)=CC1(C)C
Inhibition [1]: 97% | Inhibition [2]: 11% | Inhibition [3]: 3%

CCNCc1ccc(-c2cccc(-c3nc4ccccc4[nH]3)c2)cc1.O=C(O)C(F)(F)F
Inhibition [1]: 100% | Inhibition [2]: 18% | Inhibition [3]: 26%

Cn1nccc1C(=O)NCCNCc1ccc(-c2cccc(-c3nc4ccccc4[nH]3)c2)cc1.O=C(O)C(F)(F)F
Inhibition [1]: 100% | Inhibition [2]: 87% | Inhibition [3]: 35%

Cc1cc(N2CCN(C)CC2)nc2ccc(NC(=O)Cc3cccc(C(F)(F)F)c3)cc12
Inhibition [1]: 99% | Inhibition [2]: 51% | Inhibition [3]: 26%

NC(=O)c1cccc(CNCc2ccc(-c3cccc(-c4nc5ccccc5[nH]4)c3)cc2)c1.O=C(O)C(F)(F)F
Inhibition [1]: 100% | Inhibition [2]: 94% | Inhibition [3]: 29%

Cc1nc(-c2ccc(-c3ccc(C(=O)Nc4ccc(C(C)C)c(OCCN(C)C)c4)cc3)c(C)c2)no1.O=C(O)C(=O)O
Inhibition [1]: 99% | Inhibition [2]: 45% | Inhibition [3]: 49%
